Test results reported in PubChem BioAssay (NCATS).
Results filed as inconclusive are left out. The source made the active and inactive calls. The call rests on the fitted dose curve; in most records, active means well fitted cell-killing curve with a large enough effect; inconclusive means small, poorly fitted or top-dose-only effect; inactive means flat fitted curve, though single readings scatter.

Test: Identifying Small Molecule Inhibitors of Pancreatic Cancer Stem Cells (A278, Adherent) (AID 1259361); further: nearly all actives have a fitted effect of over 35% in size
Conditions: series mostly up to 46.1 µM
Text: Progenitor-like cancer cells, often referred to as cancer stem cells (CSC), are believed to be the drivers of therapeutic resistance and rapid recurrence. CSCs are postulated to reside in specific niches characterized by low oxygen tension, limited nutrient supply, and high redox load. Selectively targeting CSC, alone or in combination with cytotoxic agents, as a means to produce durable remissions is an appealing concept. Modeling these cells in in vitro setting is an important step in finding new therapies and/or targets. Multiple reports highlight that forcing cells in culture into 3-dimensionaly architectures (spheroids) re-establishes key progenitor-like transcriptional signatures. Pancreatic cancer is among the diseases with the most dismal outlook which is driven, largely, by recurance following front-line therapies. […] In hopes of deriving new insight into the targeting of these pancreatic CSCs we examined three established pancreatic cancer cell lines in cytotoxicity assays versus a collection of approved and investigational drugs. Importantly, we screened these lines as traditional monolayer (2D) and spheroid (3D) formats to gain an appreciation of agents with differential activity.
Multicellular tumor spheroids from Panc1, MiaPaCa-2, and the primary low-passage tissue culture line SB.06 were seeded in stem cell media (SCM) in nonadherent 6-well plates coated with hydrogel (Corning Life Sciences, Chelmsford, Mass) and pancreatic spheres generated for 14 days before screening. Cells were seeded into 1536-well solid-bottom white tissue culture treated Greiner Bio One Plates (789173-F) using a MultiDrop Combi (Thermofisher Scientific) dispenser and a small sterile cassette. One column was media alone to be used as a :"no cells" control. The plates were then covered with sterilized stainless steel gasketed lids from Kalypsys. After allowing cells to attach for 4 hours, 23 nL of test compound or control (negative control DMSO and positive control 9.2 uM Bortezomib-final) were added from a 1536-well polypropylene compound source plate to each well using a 1536 head pin tool from Kalypsys. Cells were then incubated for 48 hours at 37C, 95% relative humidity and 5% CO2. After 48 hours, plates were removed from the incubator and 3 uL of CellTiter-Glo (Promega) was added using an Aurora Flying Reagent Dispenser Bioraptor. Plates were incubated at room temperature for 10 minutes prior to reading the luminescence on the Viewlux (PerkinElmer). The relative luciferase units are used to calculate the percent activity using the activity of DMSO in the cells and no cells columns for normalization of no inhibition and full inhibition respectively.

Q: With CC(NC(=O)Cc1cc(F)cc(F)c1)C(=O)NC(C(=O)OC(C)(C)C)c1ccccc1 (stereo not given) as the compound, how does the IC50 (viability decrease) read?
A: inactive

Q: For CCOc1cc2ncc(C#N)c(Nc3ccc(OCc4ccccn4)c(Cl)c3)c2cc1NC(=O)/C=C/CN(C)C, which IC50 (viability decrease) is on record?
A: 1.18 µM (active)

Q: Which IC50 (viability decrease) does the source give for CCC1(Cc2ccc(N)cc2)CCC(=O)NC1=O (stereo not given) here?
A: inactive

Q: For C[C@@H]1CCN(C(=O)CC#N)C[C@@H]1N(C)c1ncnc2[nH]ccc12, which IC50 (viability decrease) is on record?
A: inactive

Q: Which IC50 (viability decrease) does the source give for O=C(O)CC/C=C\CC[C@H]1[C@@H](N2CCCCC2)[C@@H](O)C[C@@H]1OCc1ccc(-c2ccccc2)cc1 here?
A: inactive

Q: For NC(=O)Nc1cc(-c2ccc(CN3CCOCC3)c(F)c2)sc1C(=O)N[C@H]1CCCNC1, which IC50 (viability decrease) is on record?
A: 0.526 µM (active)

Q: For CCCCCCCCCCCCCCCCCCOP(=O)([O-])OC1CC[N+](C)(C)CC1, which IC50 (viability decrease) is on record?
A: 8.12 µM (active)

Q: With CCC1(O)CC2CN(CCc3c([nH]c4ccccc34)[C@@](C(=O)OC)(c3cc4c(cc3OC)N(C=O)[C@H]3[C@](O)(C(=O)OC)[C@H](OC(C)=O)[C@]5(CC)C=CCN6CC[C@]43[C@@H]65)C2)C1 (stereo not given in full) as the compound, how does the IC50 (viability decrease) read?
A: 0.418 µM (active)

Q: Which IC50 (viability decrease) does the source give for COC(=O)C1=C(C)NC(C)=C(C(=O)OCCCN2CCC(c3ccccc3)(c3ccccc3)CC2)[C@H]1c1cccc([N+](=O)[O-])c1 here?
A: 26.4 µM (active)

Q: For CC[C@@H](C(=O)O)C1CC[C@H](C)C([C@@H](C)[C@H](O)[C@H](C)C(=O)[C@H](CC)C2O[C@]3(C=C[C@@H](O)[C@]4(CC[C@@](C)(C5CC[C@](O)(CC)[C@H](C)O5)O4)O3)[C@H](C)C[C@@H]2C)O1 (stereo not given in full), which IC50 (viability decrease) is on record?
A: 0.0743 µM (active)
